# Many of the other results were omitted from the sample, so hits are more common in it than they were.
# RE007 growth inh – less growth of the S. pombe RE007 Vpr strain; hit rate 0.21% among 360,000; S. pombe RE007 Vpr strain, BacTiter-Glo ATP luminescence, 24 h; Potency, µM (doses to about 92.2 µM), without a hit: at the top dose activity change, negative = less growth, actives largely listed as inhibitors; AID 651644; active means well fitted falling curve with a large enough effect; inconclusive means small, poorly fitted or top-dose-only effect; inactive means no such curve, though single readings can be large or run the other way; further: potency means the concentration at half of the fitted maximal effect; on the % scale 0 is the no-effect control and ±100 the full control effect; nearly all actives have a fitted effect of over 50% in size
#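 Fission yeast strain RE007, carrying one chromosomally integrated HIV-1 vpr copy, was seeded at OD 0.01 in PMG+AL medium with 23 nL pinned compound. After 24 h at 30 °C and 99% humidity, viability was read by BacTiter-Glo luminescence.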
# LmPK inh – blocks Leishmania mexicana pyruvate kinase activity. purified LmPK, Kinase-Glo ATP luminescence, 1 h. AID 1721. Potency, µM (top dose mostly 57.5 µM), without a hit: at the top dose activity change, negative = inhibition, most hits filed as inhibitors. hit rate 0.37% among 290,000; further: potency means the concentration at half of the fitted maximal effect; on the % scale 0 is the no-effect control and ±100 the full control effect
# Target sequence (Q27686 whole entry, looked up): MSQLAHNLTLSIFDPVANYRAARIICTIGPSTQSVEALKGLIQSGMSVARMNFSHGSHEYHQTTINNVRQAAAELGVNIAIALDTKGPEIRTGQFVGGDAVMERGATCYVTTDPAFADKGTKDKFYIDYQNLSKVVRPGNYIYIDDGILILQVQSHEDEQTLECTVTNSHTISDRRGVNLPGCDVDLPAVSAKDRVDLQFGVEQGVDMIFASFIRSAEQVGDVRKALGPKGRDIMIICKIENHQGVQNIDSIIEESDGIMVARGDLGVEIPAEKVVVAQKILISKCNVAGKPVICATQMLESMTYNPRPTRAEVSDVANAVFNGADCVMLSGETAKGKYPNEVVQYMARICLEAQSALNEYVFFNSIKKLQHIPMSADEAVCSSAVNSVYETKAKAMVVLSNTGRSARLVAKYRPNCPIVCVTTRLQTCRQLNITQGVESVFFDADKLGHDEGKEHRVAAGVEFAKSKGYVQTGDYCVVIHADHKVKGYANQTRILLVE
#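 Purified LmPK (0.1 nM) converted ADP (0.1 mM) to ATP with PEP (0.5 mM) in imidazole buffer pH 7.2 with KCl and MgCl2, 1 h at room temperature. ATP was read by Kinase-Glo luminescence; data normalized to uninhibited and no-enzyme controls.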
# Cycloheximide cs – counter-screen for Shiga toxin inhibitors: cycloheximide protein synthesis inhibition; max response, %; hit rate 12% among 300,000; AID 2314; cell reporter, cycloheximide protein synthesis inhibition counterscreen; in the data active means max response mostly above about 13%, no sharp cut-off; inactive means mostly below about 14%; further: read at 38.3 µM for the half of the compounds with a filed dose; 0% is about no effect
# Giardia FBPA inh – blocks Giardia fructose-bisphosphate aldolase activity | hit rate 0.71% among 290,000 | Potency, µM (top dose mostly 59.6 µM), for the others: at the top dose activity, negative = inhibition, hits mostly inhibitors | purified Giardia FBPA | A8B2U2 | AID 2451; further: potency means the concentration at half of the fitted maximal effect; on the % scale 0 is the no-effect control and ±100 the full control effect; nearly all actives have a fitted effect of over 55% in size
#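 Giardia FBPA (40 nM reagent) was preincubated 10 min at RT with compound (up to 57.5 uM final), then substrate plus GAPDH/TPI/NAD/arsenate coupling system with diaphorase/resazurin was added; resorufin fluorescence (525/598 nm) was read after 20 min.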
# TbPYK inhibitor – blocks Trypanosoma brucei pyruvate kinase; TbPYK enzyme, Kinase-Glo Plus ATP luminescence, 45 min; Q57TT1; AID 624173; hit rate 0.12% among 410,000; Potency, µM (doses to about 76.8 µM), for the others: top-dose activity, negative = inhibition, most hits filed as inhibitors; further: potency means the concentration at half of the fitted maximal effect; on the % scale 0 is the no-effect control and ±100 the full control effect; nearly all actives have a fitted effect of over 50% in size
#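 Screened from lowest to highest concentration, compounds were pinned into TbPYK/substrate mixtures, and ADP (130 uM final) was added. Plates sat at room temperature for 45 min prior to Kinase-Glo Plus detection by luminescence.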
# Shiga toxin inh – inhibitors of Shiga toxin in Vero cells | Vero cells, Shiga toxin protein synthesis inhibition reporter | inhibition, % at 38.7 µM | hit rate 9.2% among 290,000 | AID 2315; in the data active means inhibition mostly above about 28%, no sharp cut-off; inactive means mostly below about 43%; further: 0% is about no effect
# * = called active by the depositor; ? = inconclusive; . = no result given; + = active, no number; [ ] = dose if it differs, or a comment. Unless noted, the call rests on the fitted dose curve; in most records, active means well fitted curve in the direction sought with a large enough effect; inconclusive means small, poorly fitted or top-dose-only effect, or another doubt; inactive means no such curve, though single readings can be large; an effect the other way counts as inactive or inconclusive.
SMILES,RE007 growth inh,LmPK inh,Cycloheximide cs,Giardia FBPA inh,TbPYK inhibitor,Shiga toxin inh
O=[N+]([O-])c1cc(Cl)ccc1-c1nc(-c2ccccc2)no1,-28%,-8%,58*,2%,3%,62*
O=C1CC2C(CC(OC(=O)c3ccc(-c4ccccc4)cc3)C2CO)O1 (stereo not drawn),24%,5%,30*,1%,-4%,49*
COc1ccc(C2(c3ccc(OC)cc3)NC(=O)N(CC(=O)N(C)c3ccccc3)C2=O)cc1,6%,-8%,51*,.,2%,72*
CNc1cnn(-c2ccccc2)c(=O)c1Cl,-15%,-4%,-3,0%,-25%,37
O=C(c1ccccn1)N1CCCC(N2CCN(c3cccc(C(F)(F)F)c3)CC2)C1 (stereo not drawn),-11%,-2%,20*,-7%,6%,41*
C=CCSc1nncn1/N=C/c1ccc(OC)cc1,8%,-3%,37*,-18%,-12%,76*
CCC(=O)N1CCN(c2nc(-c3ccc(Cl)cc3)cs2)CC1,?,1%,35*,-9%,-12%,63*
COc1cc2ccccc2cc1C(=O)Nc1cccnc1,-25%,1%,33*,0%,-1%,76*
COc1cccc(NC(=O)CN(C)S(=O)(=O)c2ccc3[nH]c(=O)oc3c2)c1,4%,0%,1,.,0%,6
Cc1ccsc1/C=N/NC(=O)c1c[nH]c2ccccc12,12%,0%,60*,-6%,0%,106*
CCCCNC(=O)CSc1nc2cc3c(cc2c(=O)n1CCC(=O)NCCc1ccc(OC)c(OC)c1)OCO3,-6%,-3%,8,4%,1%,-3
Brc1ccc2nc(-c3c[nH]c4ccccc34)cn2c1,-15%,-14%,31*,?,1%,64*
CCC(C)C(=O)N1CCc2cc(-c3csc(N)n3)ccc21 (stereo not drawn),-10%,-5%,52*,1%,-6%,65*
c1ccc(CSc2nnnn2-c2ccc3c(c2)OCCO3)nc1,5%,10%,21*,-1%,1%,43
Cc1ccc(NC(=O)Cn2nnc(C(=O)NCc3ccc(Cl)cc3)c2N)cc1F,5%,-6%,0,6%,2%,-2
COC(=O)c1ccc(C#Cc2ccccc2)o1,4%,2%,56*,0%,3%,31
Cc1ccc(SCCc2ccc(C)nc2)cc1,-1%,-3%,22*,-3%,-1%,+
CC(Sc1nnc(C2CC2)n1C)C(=O)Nc1ccc(N2CCOCC2)cc1 (stereo not drawn),-3%,.,.,.,1%,.
O=C(NC(=S)Nc1ncccn1)c1ccc(Cl)cc1Cl,0%,-1%,30*,?,2%,127*
COc1cc(-c2noc(-c3ccc(N(C)C)c([N+](=O)[O-])c3)n2)cc(OC)c1OC,.,.,.,.,3%,.
CN1CCN(S(=O)(=O)c2cccc(C(=O)NCCC3=CCCCC3)c2)CC1,1%,.,.,.,0%,.
CC(=O)Nc1cccc(C(=O)OCC(=O)N2CCC(c3ccccc3)=N2)c1,-10%,.,.,.,-4%,.
O=C(NN=Cc1ccc2c(c1)OCO2)NN=Cc1ccc2c(c1)OCO2,-9%,.,.,.,-8%,.
N[C@H](CO)Cc1cnc[nH]1,.,.,.,1%,.,.
CN(C)c1ccc(CNC(=O)C2COc3ccccc3C2)cc1 (stereo not drawn),.,.,.,.,3%,.
SMILES,RE007 growth inh,LmPK inh,Cycloheximide cs,Giardia FBPA inh,TbPYK inhibitor,Shiga toxin inh
Nc1ccc2nc(NC(=O)C3CCCCC3)sc2c1,-11%,-12%,57*,-1%,1%,104*
CC(C)OCCCNc1ncnc2c1cnn2-c1ccccc1,-3%,2%,11,1%,0%,55*
CCOc1ccc(C(=O)C2CCN(CC(=O)Nc3nccs3)CC2)cc1,3%,-2%,-7,?,-1%,-4
O=C(c1cc(-c2ccccc2)on1)N1CCN(C(=O)c2ccco2)CC1,13%,-7%,19*,1%,-19%,38
CCOC(=O)CSc1nc2ccc(NC(C)=O)cc2s1,3%,1%,-5,-6%,1%,-13
CS(=O)(=O)c1ccccc1-c1nc(-c2cccc(Cl)c2)no1,3%,1%,9,-18%,5%,17
COCCC1CCCCN1C(=O)c1cc(COc2ccc(C)nc2)on1 (stereo not drawn),-9%,9%,49*,-5%,12%,45
CC(=O)c1c(O)cccc1O,.,.,-12,-6%,.,-15
O=C1C=C(c2ccc(Cl)c(C(F)(F)F)c2)C[C@@H](c2ccc3c(c2)OCO3)C1,-6%,.,.,.,3%,.
CCCCC(=O)OCc1nc(N)nc(Nc2ccccc2C)n1,-6%,1%,58*,2%,-4%,+
O=[N+]([O-])c1cccnc1N/N=C/c1ccccc1O,0%,14µM*,43*,0%,-27%,78*
COC(=O)Cn1c(=NC(=O)c2sc3ccccc3c2Cl)sc2cc(S(N)(=O)=O)ccc21,22%,-1%,-1,8%,3%,-2
Cn1c(=O)n(CCOc2ccccc2Cl)c2ccccc21,-18%,1%,50*,-6%,-9%,79*
CCN(CC)c1ccc(S(=O)(=O)N2CCOCC2)cc1NC(=O)CSc1n[nH]c(N)n1,-8%,2%,45*,0%,0%,44*
CCN(CC)c1ncnc2c1ncn2[C@H]1CN(Cc2ccc(-c3ccccc3)cc2)C[C@@H](CO)O1,26%,.,.,.,0%,.
CC(=O)Nc1ccc(SCCCC(=O)c2ccccc2)cc1,40%,-3%,29*,6%,-5%,72*
CCC(=Nc1ccc(N)cc1)C1=C(O)C(C(=O)OC)C(C)(C)CC1=O (stereo not drawn),1%,-11%,-4,1.1µM*,6%,27
Cc1cccc(C)c1OCc1cc(C(=O)NCC2COCCO2)no1 (stereo not drawn),6%,-10%,14,.,4%,-23
CC(C)c1ccc(NC(=S)N(C)CCc2ccccn2)cc1,-11%,5%,30*,-13%,6%,88*
Cc1cc(C)cc(NC(=O)COC(=O)COc2ccc(N(C)S(=O)(=O)c3cccs3)cc2)c1,-16%,.,.,.,-5%,.
CSc1ccc(CCNC(=O)c2cc3cc(S(=O)(=O)N4CCCCC4)ccc3n2C)cc1,.,.,.,.,-12%,.
O=C(/C=C/c1cccc(Cl)c1)NCc1cccs1,-11%,3%,38*,0%,0%,41*
O=C(COC(=O)c1c2c(nc3ccccc13)CCCCC2)c1ccc(Cl)s1,-4%,5%,9,2%,3%,78*
CC(=O)N1CCc2cc(S(=O)(=O)N3CCCCCC3)ccc21,-8%,-11%,-1,.,-3%,-12
CCCCN(CC)CCCNC(=O)c1cc2c(=O)[nH]c3ccccc3c2n1C,.,.,.,.,1%,.
C/C(=N\NC(=O)c1ccc(O)cc1O)c1cccnc1,18%,-1%,40*,-3%,-6%,73*

# From PubChem
